Assay outcomes from PubChem.
PNC inhibitor = inhibitors of perinucleolar compartment assembly; PC3M PTB-GFP, PNC prevalence imaging, 16 h; stronger effect = lower value; activity change (PNC), negative = inhibition, % at 10 µM; hit rate 3.1% among 140,000;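 active means readout at or below -70, meaning at least 70% loss of cells showing the perinucleolar compartment, a nuclear body marking cancer cells; inconclusive means readout between -30 and a set limit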;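 further: plate controls were DMSO wells for no effect and camptothecin positive control wells for full effect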
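PC3M cells stably expressing PTB-GFP, 750–1000 cells/well, treated 16 h at 37 °C with compound (23 nl of library stock), in duplicate. After paraformaldehyde fixation and Hoechst stain, imaged at 20x; PNC prevalence scored by image analysis.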
HPGD block = HPGD (human) dehydrogenase inhibition; P15428; purified HPGD, NADH fluorescence kinetic, PGE2 substrate; Potency, µM, for inactives: at the highest dose activity change, negative = inhibition, hits mostly inhibitors; hit rate 4.3% among 150,000; AID 894; further: potency means the concentration at half of the fitted maximal effect
Target sequence (P15428 whole entry, looked up): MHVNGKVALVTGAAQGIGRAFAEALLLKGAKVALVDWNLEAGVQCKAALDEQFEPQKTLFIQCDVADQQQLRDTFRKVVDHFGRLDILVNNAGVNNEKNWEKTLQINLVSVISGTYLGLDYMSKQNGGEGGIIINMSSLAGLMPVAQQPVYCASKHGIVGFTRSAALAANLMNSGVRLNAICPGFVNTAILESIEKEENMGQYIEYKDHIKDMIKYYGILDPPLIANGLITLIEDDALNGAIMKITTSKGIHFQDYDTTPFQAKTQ
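NADH formation kinetics: reaction with 30 uM PGE2 and 1 mM NAD+ (final), 20 nM enzyme, Tris-HCl pH 8 with Tween 20, after 15 min compound preincubation at room temperature. Fluorescence change, last versus first of five reads.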
ALDH1A1 block = blocks purified human ALDH1A1 activity; Potency, µM (series often up to 75.3 µM), for inactives: top-dose activity, negative = inhibition, most hits filed as inhibitors; hit rate 7.3% among 220,000; Purified ALDH1A1, NADH fluorescence, propionaldehyde substrate; P00352;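 further: potency means the concentration at half of the fitted maximal effect; plate controls were no enzyme wells and a reference inhibitor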
Target sequence (P00352 whole entry, looked up): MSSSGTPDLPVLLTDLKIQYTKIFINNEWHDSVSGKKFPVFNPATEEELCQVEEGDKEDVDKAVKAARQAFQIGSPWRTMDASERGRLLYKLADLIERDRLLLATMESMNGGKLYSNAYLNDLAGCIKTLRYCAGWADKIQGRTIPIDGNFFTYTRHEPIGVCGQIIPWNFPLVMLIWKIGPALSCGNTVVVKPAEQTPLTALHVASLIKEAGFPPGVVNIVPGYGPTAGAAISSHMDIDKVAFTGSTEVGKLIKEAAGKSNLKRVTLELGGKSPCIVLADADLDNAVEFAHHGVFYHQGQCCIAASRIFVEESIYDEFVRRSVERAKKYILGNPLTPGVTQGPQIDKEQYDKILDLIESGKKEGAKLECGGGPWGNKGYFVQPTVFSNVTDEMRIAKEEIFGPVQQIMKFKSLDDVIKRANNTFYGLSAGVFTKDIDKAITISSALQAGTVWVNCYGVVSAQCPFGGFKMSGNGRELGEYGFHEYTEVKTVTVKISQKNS
LMNA splice mod = changes lamin A minigene splicing in HeLa cells | HeLa LMNA splicing GFP/RFP minigene ratio, 48 h | Potency, µM (top dose mostly 46.1 µM), inactives show at the highest dose ratio change, negative = inhibition, hits mostly inhibitors | hit rate 0.01% among 200,000 | AID 1487; active means well fitted inhibition curve with a large enough effect in the signal ratio, with a control signal flat, not every such curve was filed as active; inconclusive means small, poorly fitted or top-dose-only effect, or effect the other way, or a change in a side signal; the % refers to the signal ratio; further: potency means the concentration at half of the fitted maximal effect
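Read-out is the ratio of GFP to DsRed2 object intensity, acquired by 488 nm laser-scanning cytometry on HeLa lamin A-EGFP minigene reporter cells. Compound incubation 48 hrs at 37 °C in Opti-MEM with 2% FBS; DMSO 0.5% final.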
Luc counter = Kinase-Glo luciferase inhibition (counter-screen); hit rate 0.28% among 200,000; AID 1379; Kinase-Glo luciferase, ATP luminescence, 8 min; Q27757; Potency, µM (doses to about 38.3 µM), without a hit: at the top dose activity change, negative = inhibition, actives largely listed as inhibitors; active means well fitted inhibition curve with a large enough effect; inconclusive means small, poorly fitted or top-dose-only effect; further: potency means the concentration at half of the fitted maximal effect; nearly all actives have a fitted effect of over 60% in size
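Compound is pinned into ATP-containing buffer (10 uM ATP, imidazole pH 7.2, 7 mM MgCl2). Kinase-Glo luciferase reagent is then added. Light output is recorded following an 8-min room-temperature incubation.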
IMPase inh = cell-permeable inhibitors of inositol monophosphatase (IMPase); P97697; CHO-M1 cells, IP1 accumulation, HTRF TR-FRET ratio; inhibition (IP1 accumulation), % at 46.1 µM; 120,000 tested, under 10 active; AID 901; active means well fitted curve in the direction sought with a large enough effect in the signal ratio, not every such curve was filed as active; inconclusive means small, poorly fitted or top-dose-only effect, or a change in a side signal; inactive means no such curve, though single readings can be large or run the other way; the % refers to the signal ratio;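 further: cells stimulated with carbachol in lithium chloride buffer; plate controls were DMSO basal wells for no effect and reference inhibitor wells for full effect; higher means more IMPase inhibition seen as more IP1 and lower FRET ratio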
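Cellular IMPase inhibition is scored as a rise in cytosolic IP1, detected by competitive TR-FRET between d2-labelled IP1 and a europium anti-IP1 antibody. M1-expressing CHO cells were stimulated with carbachol for 30 min at 37C, with lithium (50 mM LiCl) present in the buffer.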
Starred values were filed as active, the others as inactive; ? = inconclusive; . = no result given; [ ] = remark or other dose. In the library only some 10% were active in any assay of this set; here they are far more common. Unless noted, the call rests on the fitted dose curve; in most records, active means well fitted inhibition curve with a large enough effect (not every such curve was filed as active); inconclusive means small, poorly fitted or top-dose-only effect, or another doubt; inactive means no such curve, though single readings can be large or run the other way. Unless noted, on the % scale 0 is the no-effect control and ±100 the full control effect.

SMILES	PNC inhibitor	HPGD block	ALDH1A1 block	LMNA splice mod	Luc counter	IMPase inh
N#Cc1c(/N=C/N2CCOCC2)sc2c1CCCCC2	?	-19.5%	14.1µM*	1.5%	4.6%	-4.3
Nc1nc2c(s1)COc1ccccc1-2	.	.	22.4µM*	?	-2.6%	.
COc1ncc2nc(-c3ccccc3)c(=O)n(-c3ccccc3)c2n1	.	.	?	-2.7%	.	.
COC(=O)c1c(-c2cccs2)csc1NC(=O)COc1c(C)ccc(C)c1C	.	.	.	2.6%[46 µM]	.	.
CCCCCn1c(CN2CCN(c3cccc(Cl)c3)CC2)nc2c1c(=O)n(C)c(=O)n2C	-5.2	-12.0%	3.55µM*	?	-0.1%	14.6
Cc1c2c(nc3ccccc13)CC(C)(C)CC2=O	.	.	14.1µM*	-9.6%[46 µM]	9.0%	.
O=C(Oc1cc(-c2ccccc2)no1)c1ccc(F)cc1	-7.8	-9.2%	8.9%	14.5%	-0.1%	1.9
O=C(CN1CCOCC1)Nc1ccccc1-c1ccccc1	-19.9	-13.1%	14.1µM*	3.3%	-0.7%	3.9
COc1nn(C(C)C(=O)N2N=C(C(F)F)CC2(O)C(F)F)cc1[N+](=O)[O-] (centres undefined)	?	-10.2%	-8.0%	6.0%	2.8%	1.3
COc1cccc(Cn2c(Oc3ccccc3)nc3c2c(=O)n(C)c(=O)n3C)c1	?	-21.7%	0.251µM*	-8.1%	-1.3%	1.0
O=C(CSc1n[nH]c(-c2cccs2)n1)NCc1cccs1	29.7	17.8µM*	24.4%	12.4%	-0.7%	?
CCOC(=O)c1cccc(NC(=O)NC2COc3ccccc3C2)c1 (centres undefined)	.	.	.	3.2%[46 µM]	.	.
O=C(CCc1ccccc1)Nc1ccc(F)cc1F	-26.2	-8.7%	9.4%	0.7%	-4.4%	0.1
CC1(C)CC(=O)C2=C(C1)OC(N)=C(C#N)C2c1ccc(OC(=O)N2CCOCC2)cc1 (centres undefined)	?	-15.6%	3.16µM*	1.7%	1.2%	-0.5
COC(=O)c1c(NC(=O)CCCOc2ccccc2C)sc2c1CCC2	.	.	.	.	.	-8.3
Oc1cccc(O)c1O	.	10µM*	1.5µM*	?	.	.
NCCC[C@@H](CC(=O)N[C@@H]1CCNC[C@H]1C(=O)N[C@H](CC(=O)N[C@@H](CCC(=O)O)CC(=O)O)Cc1ccccc1)NC(=O)C[C@H](CO)NC(=O)[C@@H]1CCCC[C@H]1N	.	-9.9%	1.2%	.	-1.3%	.
O=[N+]([O-])c1ccc(/C=N/Nc2nc(N3CCOCC3)nc(N3CCOCC3)n2)cc1	.	.	0.3%	17.6%[46 µM]	5.3%	.
CC(C)C(=O)Nc1ccc(C(=O)c2ccccc2)cc1	?	14.1µM*	?	-4.9%	5.4%	11.9
COc1ccccc1-n1c(SCC(=O)NC(C)(C)C)nnc1-c1ccco1	-24.6	15.8µM*	-4.5%	-13.0%	5.7%	?
COC(=O)c1cccc(Cn2c(Cl)c(/C=N/Nc3ccccc3C)sc2=O)c1	17.4	?	22.4µM*	?	-1.3%	.
CCOC(=O)c1c(NC(=O)c2cccnc2)sc(C(C)=O)c1C	13.8	12.6µM*	?	-6.9%	3.5%	-11.5
Fc1ccc(NC(=S)N2N=CCC2c2ccccc2)cc1 (centres undefined)	-14.9	-13.4%	7.08µM*	20.6%	-28.1%	2.8
NC(=O)C1CCN(C2CC(=O)N(Cc3cccs3)C2=O)CC1 (centres undefined)	-19.2	5.5%	?	6.9%	-1.0%	2.5
COc1ccc(OC(=O)COc2ccc(C)cc2)cc1	.	.	-0.6%	?	3.4%	.
SMILES	PNC inhibitor	HPGD block	ALDH1A1 block	LMNA splice mod	Luc counter	IMPase inh
COc1ccc(C)c2sc(=NC(=O)c3ccccc3)n(C)c12	-9.4	?	?	-15.3%	12.6µM*	?
CON	.	-4.6%	-2.6%	-4.1%	0.7%	.
Cc1c(Cl)cccc1NC(=O)C(=O)NCC(c1cccnc1)N1CCN(c2ccccc2)CC1 (centres undefined)	.	.	.	21.0%[46 µM]	.	.
O=C(NCc1ccco1)/C(=C\c1ccco1)NC(=O)c1ccc(Br)o1	13.4	?	28.2µM*	-16.8%	-1.5%	.
CC/C=C\CC[C@H](OC(=O)c1ccc(Br)cc1)C1=CCCCC1=O	.	.	1.0%[13.5 µM]	.	.	.
Nc1cc(-c2ccncc2)c[nH]c1=O	?	?	11.2µM*	?	-13.4%	-1.9[20.6 µM]
S=c1[nH]nc(COc2ccccc2)n1/N=C/c1cccs1	?	14.1µM*	-1.2%	-12.0%	5.5%	4.1
Cc1ccc(OCCn2c(=O)oc3ccc(C)cc32)cc1	.	.	?	10.1%[46 µM]	-3.4%	.
N#Cc1c(-c2ccccc2)ccnc1Oc1ccccc1	-96.3*	-28.7%	?	2.1%	-3.1%	0.1
Cc1ccc(S(=O)(=O)Nc2ccc(S(=O)(=O)Nc3ncccn3)cc2)cc1	?	0.7%	?	0.9%	-3.3%	9.5
CC(C)n1nc(C(=O)Nc2nnc(C3CC3)s2)c2ccccc2c1=O	.	.	-2.6%	.	-2.1%	.
CCC/C=C(\CCC)C(NS(=O)(=O)c1ccc(C(F)(F)F)cc1)c1ccc(C(=O)OC)cc1 (centres undefined)	.	-9.6%	-11.5%	.	-3.6%	.
CCOc1ccc(Br)cc1C1C(C(=O)Nc2ccccc2OC)=C(C)Nc2nnnn21 (centres undefined)	.	.	.	.	.	-2.1
CC(=O)Nc1cccc(Oc2ncnc3scc(-c4ccc(C)cc4)c23)c1	-83.1*	28.2µM*	?	?	1.3%	14.8
CC(C)c1ccc(CNc2n[nH]c(-c3ccco3)n2)cc1	.	.	.	19.6%[46 µM]	.	.
COc1ccccc1/C=C1/SC(=O)N(CCC(=O)Nc2ccc(S(=O)(=O)Nc3nccs3)cc2)C1=O	46.8	-16.7%	25.1µM*	8.8%	-3.6%	.
COc1ccc(C(CNC(=O)COc2ccc(Cl)c(C)c2)N2CCOCC2)cc1 (centres undefined)	.	.	.	10.7%[46 µM]	.	.
O=C(/C=C\c1ccco1)c1ccc(NC(=O)c2ccco2)cc1	.	.	?	?	-6.4%	.
CCC(C)NC(=O)c1ccc(C(=O)c2ccccc2)cc1 (centres undefined)	.	.	?	7.0%[46 µM]	0.8%	.
CCCOc1ccc(-c2nc(=S)[nH][nH]2)cc1	-5.9	12.6µM*	?	-5.1%	7.1%	7.6
Cc1ccc(-c2noc(CCC(=O)N3CCCC3)n2)cc1	?	25.1µM*	0.1%	?	-2.6%	0.1
CN(C)S(=O)(=O)c1ccc(Nc2nc(C3CC3)nc3c2nnn3Cc2ccccc2Cl)cc1	-12.8	?	?	?	5.4%	-8.8
CCCC[C@H](CC)CN1CN(C[C@@H](CC)CCCC)CC(C)(N)C1	.	1.3%	1.3%[20.9 µM]	-16.0%	-0.2%[17.1 µM]	-0.4[20.6 µM]
Cc1cc(C)nc(SCc2cc(=O)c(OC(=O)c3ccc(S(=O)(=O)N(C)C)cc3)co2)n1	?	-27.7%	1.2%	-7.4%	0.5%	-4.5
CCCN(Cc1ccccc1)C(=S)Nc1ccc(OCC)cc1	.	.	-7.4%	?	5.4%	.
COc1ccc(-c2cc(-c3ccc(OC)cc3)nc(-c3ccc4c(c3)NC(=O)CO4)c2)cc1	-13.6	-8.8%	?	20.6%	-3.4%	-3.3
COc1cc(C)nc(N2CCCC(C(=O)Nc3cccc(Cl)c3C)C2)n1 (centres undefined)	-124.4*	-11.4%	7.1%	?	-6.2%	?
